The values that follow come from PubChem BioAssay (EPA / NIEHS).

As usually defined, the AC50 is the concentration at which the activity in the assay is half-maximal.

The source holds several records for some structures; these can differ, active in one and inactive in another. Active and inactive are the calls of the source. Rule for the calls: active = hit-call score of the fitted dose curve at least 0.9, where 1 is the maximum; inactive = score below 0.9.

Chain of Hepatocyte nuclear factor 3-beta (Homo sapiens) (Q9Y261 whole entry, looked up): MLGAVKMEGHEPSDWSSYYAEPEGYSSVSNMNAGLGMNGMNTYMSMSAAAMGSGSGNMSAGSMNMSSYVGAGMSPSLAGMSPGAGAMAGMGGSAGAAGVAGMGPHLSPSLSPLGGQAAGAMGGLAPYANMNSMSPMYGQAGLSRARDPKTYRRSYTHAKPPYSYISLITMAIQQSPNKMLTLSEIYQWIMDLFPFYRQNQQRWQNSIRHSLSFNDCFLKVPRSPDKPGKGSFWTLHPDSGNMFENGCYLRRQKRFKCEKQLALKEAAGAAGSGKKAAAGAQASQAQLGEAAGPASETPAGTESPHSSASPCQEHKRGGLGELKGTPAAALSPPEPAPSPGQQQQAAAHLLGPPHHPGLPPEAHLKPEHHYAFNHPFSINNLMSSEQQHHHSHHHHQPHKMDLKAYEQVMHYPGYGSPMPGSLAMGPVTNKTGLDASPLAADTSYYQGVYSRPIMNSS

The test has as its target Hepatocyte nuclear factor 3-beta (Homo sapiens) (UniProt Q9Y261). Put plainly: ATG_FoxA2_CIS: Attagene CIS-FACTORIAL HepG2 Assay for human Forkhead box A2 (FOXA2) (AID 2282942). As to conditions: HepG2 cis-reporter transcription factor activity, 24 h; actives raise or lower the signal. As to the method:
ATG_CIS is a cell-based, multiplexed-readout assay that uses HepG2, a human liver cell line, with measurements taken at 24 hours after chemical dosing in a 24-well plate.ATG_FoxA2_CIS is one of 52 assay component(s) measured or calculated from the ATG_CIS assay. It is designed to make measurements of mRNA induction, a form of inducible reporter, as detected with fluorescence intensity signals by Reverse transcription polymerase chain reaction (RT-PCR) and Capillary electrophoresis technology.Data from the assay component ATG_FoxA2_CIS was analyzed into 1 assay endpoint. This assay endpoint, ATG_FoxA2_CIS, was analyzed with bidirectional fitting relative to DMSO as the negative control and baseline of activity. Using a type of inducible reporter, measures of mRNA for gain or loss-of-signal activity can be used to understand the reporter gene at the transcription factor-level as they relate to the gene FOXA2. Furthermore, this assay endpoint can be referred to as a primary readout, because this assay has produced multiple assay endpoints where this one serves a reporter gene function. To generalize the intended target to other relatable targets, this assay endpoint is annotated to the dna binding intended target family, where the subfamily is forkhead box protein.
Human liver HepG2 cells are transiently transfected with multiple reporter transcription units (MRTUs) in 6-well plates using FuGene 6 reagent (Roche; 3 ml FuGene/1 mg DNA). The MRTU constructs are regulated by a cis-regulating element (promoter). […] A major difference between the CIS and TRANS system is that in CIS activities of endogenous TFs are measured, whereas the TRANS assay evaluates changes in activities of exogenous, chimeric NR-Gal4 proteins. […] At the end of 24 hour incubation, total RNA was isolated using TriZol reagent (Invitrogen). The isolated RNA is then reverse-transcribed using oligo(dT) primer and Mo-MLV reverse transcriptase (Invitrogen) with DNAse I (Ambion) treatment for 30 min. The one-tenth of the produced cDNA was amplified by PCR using Taq DNA polymerase (Invitrogen) and two reporter sequence-specific primers. The PCR products were fluorescently labeled by primer extension with 6-arboxyfluorescein (6-FAM) 5'-labeled reporter sequence-specific primer (2 min at 95 C, 20 s at 68 C and 10 min at 72 C) and these products were digested with 5U of HpaI (New England Biolabs) for 2h at 37 C. The fragments were purified using Qiaquick PCR columns (Qiagen), analyzed on an ABI 3130xL genetic analyzer (Applied Biosystems) with peak positions identified by using a set of X-rhodamine (ROX)-labeled MapMarker1000 molecular weight standards (BioVentures). The raw capillary electrophoresis data was processed using Attagraph software (Attagene).
Regarding `O=P(O)(O)CCC(F)(F)C(F)(F)C(F)(F)C(F)(F)C(F)(F)C(F)(F)F`, the result was inactive.
Same read-out and setting: the same measure for `NCCN`: “inactive”; for `CCOC=O`: “inactive”; for `c1cnc2c(c1)ccc1cccnc12`: “inactive”.
Still for that read-out and setting: in the case of `CCN(CCC#N)c1ccccc1` it was “inactive”; in that of `NNc1nc(-c2ccc([N+](=O)[O-])cc2)cs1`, “inactive”.
Take `CN(C)c1ccc(C(=C2C=CC(=[N+](C)C)C=C2)c2ccccc2)cc1`: the AC50 was 1.51 µM (active) and the result was inactive.
Turning to `CC(=O)Nc1ccc(O)cc1`, the call was inactive.
The same measure, in the same setting: in the case of `FC1(F)C=CC(F)(F)C1(F)F` it was “inactive”; in that of `CCO[Si](C)(C)OCC`, “inactive”; in that of `CCO[Si](CCC1CCC2OC2C1)(OCC)OCC` (stereo not given), “inactive”.
The same measure, in the same setting: the same measure for `CCOC(=O)c1nc(C(Cl)(Cl)Cl)n(-c2ccc(Cl)cc2Cl)n1`: “inactive”; for `COC1=CC(=O)C[C@@H](C)[C@]12Oc1c(Cl)c(OC)cc(OC)c1C2=O`: “inactive”.
On the same count and under the same terms, the same measure for `O=S(=O)(O)C(F)(F)C(F)(F)C(F)(F)C(F)(F)C(F)(F)C(F)(F)C(F)(F)C(F)(F)C(F)(F)C(F)(F)F`: “inactive”.
With `Nc1ccc(O)c(C(=O)O)c1`, the result was inactive.
Still for that read-out and setting: the same measure for `Oc1cc2ccccc2cc1O`: “inactive”; for `CC[N+](CC)(CC)Cc1ccccc1`: “inactive”.
On the same count and under the same terms, in the case of `O=C1c2ccccc2C(=O)c2c(O)c(O)cc(O)c21` it was “inactive”; in that of `Cc1cc(C(C)(C)C)c(O)c(C(C)(C)C)c1`, “inactive”; in that of `CCCCCc1ccc(O)cc1`, “inactive”.
Same read-out and setting: in the case of `NC(C(F)(F)F)C(F)(F)F` it was “inactive”; in that of `c1cc[nH]c1`, “inactive”; in that of `C[C@]12CC[C@@H]3c4ccc(O)cc4CC[C@H]3[C@@H]1CC[C@@H]2OC(=O)CCC1CCCC1`, “inactive”.
With `CCC(=O)C=Cc1ccc(OC)cc1`, the compound was classed as inactive.
Same read-out and setting: in the case of `C=CC(=O)OCCN(CC)CC` it was “inactive”; in that of `O=C1C=CC(=O)N1c1cccc(N2C(=O)C=CC2=O)c1`, “inactive”; in that of `Nc1ccn([C@@H]2O[C@H](CO)[C@@H](O)C2O)c(=O)n1` (stereo not given in full), “inactive”.
The same measure, in the same setting: in the case of `CCCCc1ccc2ccccc2c1S(=O)(=O)O` it was “inactive”.
For `O=C1OC2(c3ccccc31)c1cc(I)c(O)c(I)c1Oc1c2cc(I)c(O)c1I`, the compound was classed as inactive and the half-maximal activity concentration (AC50) was 29.9 µM (active).
For the compound `O=S(=O)(O)c1ccccc1`, the call was inactive.
Same read-out and setting: the same measure for `CCCCc1oc2ccccc2c1C(=O)c1cc(I)c(OCCN(CC)CC)c(I)c1`: “inactive”; for `COc1ccc(C#N)cc1`: “inactive”; for `Brc1ccc(Oc2ccc(Br)cc2Br)cc1`: “inactive”.
On the same count and under the same terms, in the case of `CC1CCC(CO)CC1` (stereo not given) it was “inactive”; in that of `Cc1ccc(S(=O)(=O)O)cc1`, “inactive”; in that of `Cc1cc(=O)oc2cc(O)ccc12`, “inactive”.
Regarding `O=C(OC(=O)C(F)(F)C(F)(F)F)C(F)(F)C(F)(F)F`, the call was inactive.
As for `OCC1CCC(CO)CC1` (stereo not given), the compound was classed as inactive.
